Assay results as given in PubChem BioAssay AID624330 (Southern Research Specialized Biocontainment Screening …, 2012).
Hit rate of the full screen: of about 340,000 compounds, about 2,100 (0.62%) were called active.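 Rule for the calls: active = first-screen hits whose inhibition reached a set limit at any dose in the follow-up dose series; inconclusive = inhibition above the set first-screen limit but never retested; inactive = the rest.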 These entries were drawn from the full list. Potency and affinity values are given separately.

Biological target: Rac GTPase-activating protein 1 (Homo sapiens) (UniProt Q9H0H5)
Sequence (Q9H0H5 whole entry, looked up): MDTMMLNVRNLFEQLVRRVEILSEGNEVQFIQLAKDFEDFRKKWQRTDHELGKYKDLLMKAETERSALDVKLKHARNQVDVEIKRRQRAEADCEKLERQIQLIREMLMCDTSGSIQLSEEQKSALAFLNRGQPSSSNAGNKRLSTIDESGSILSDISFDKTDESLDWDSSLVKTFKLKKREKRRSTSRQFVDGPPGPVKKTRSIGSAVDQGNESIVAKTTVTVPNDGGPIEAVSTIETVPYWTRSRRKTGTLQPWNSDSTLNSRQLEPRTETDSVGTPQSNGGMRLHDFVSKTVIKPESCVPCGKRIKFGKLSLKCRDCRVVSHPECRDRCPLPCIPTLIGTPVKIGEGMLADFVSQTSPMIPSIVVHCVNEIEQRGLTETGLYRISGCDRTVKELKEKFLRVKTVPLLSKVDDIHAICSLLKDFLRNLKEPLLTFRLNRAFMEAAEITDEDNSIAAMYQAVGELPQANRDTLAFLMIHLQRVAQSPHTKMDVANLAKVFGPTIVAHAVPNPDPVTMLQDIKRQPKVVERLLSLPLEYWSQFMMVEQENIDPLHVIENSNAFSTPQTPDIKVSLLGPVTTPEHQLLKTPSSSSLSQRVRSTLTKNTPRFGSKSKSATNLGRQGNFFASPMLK
Assay: blockers of MgcRacGAP-driven Rac1 GTP hydrolysis – biochemical, ADP Hunter fluorescence, primary and confirmatory, confirmation (AID 624330);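 note: fluorescence reports GDP produced by GAP-driven GTP hydrolysis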
Conditions: MgcRacGAP-stimulated Rac1 GTP hydrolysis, at 30 µM, active compounds read high, GST-tagged Rac1 F28L mutant substrate

inhibition, inactive:
O=C(COC(=O)Cc1c(Cl)cccc1Cl)Nc1ccccc1-c1ccccc1 1.56%, CC1(C)CC(=O)C(Sc2ccccc2)=C(O)C1 -4.47%, O=C(O)C1CC(c2ccccc2)=Nc2ccccc2S1 (stereo unspecified) 6.83%, CCOC(=O)Nc1ccc2c(c1)nc1n2CCN(CCOC)C1 8.24%, NS(=O)(=O)c1ccc(NC(=O)CSc2nc3c(c(=O)[nH]2)CCCC3)cc1 6.37%, CCN(CC(=O)NCc1ccc(F)cc1)C(=O)CN1CCN(c2ccccc2OC)CC1 2.73%, COc1ccc(CNC(=O)CN2CCN(c3ccc(F)cc3)CC2)cc1 6.2%, CCOc1ccccc1NC(=O)Cn1cnc2c(cnn2-c2ccc(C)c(C)c2)c1=O 9.09%, CC[C@@]1(C(=O)OC)N[C@H](CN(C)C(=O)c2ccc(F)cc2)[C@@H]2C(=O)N(Cc3ccccc3)C(=O)[C@@H]21 1.15%, CC(C)Cc1nnc(NC(=O)CCC(=O)NCCc2ccc(Cl)cc2)s1 4.94%, C[C@]12CC[C@@H]3c4ccc(O)cc4CC[C@H]3[C@@H]1CCC2=O 9.39%, CC12CCC3c4ccc(O)cc4CCC3C1CCC2=O (stereo unspecified) 5.82%, CC(O)Cn1c(N2CCCC2)nc2c1c(=O)[nH]c(=O)n2C (stereo unspecified) 4.91%, Cc1ccc2nc(C3CCCCC3)[nH]c2c1 9.42%, O=[N+]([O-])c1ccc2nc(-c3ccc(Cl)cc3)[nH]c2c1 9.26%, c1cncc(-c2nc3cc4ccccc4cc3[nH]2)c1 21.6%, O=[N+]([O-])c1ccc2nc(C3CCCCC3)[nH]c2c1 6.17%, c1cncc(-c2nc3ccccc3[nH]2)c1 3.11%, Cc1nc2ccc(-c3nc4cc(N)ccc4o3)cc2[nH]1 4.01%, Clc1ccc(-c2nc3ccncc3[nH]2)cc1 -13.9%, Cc1nc2ccc(-c3nc4ccccc4[nH]3)cc2[nH]1 22.2%, C=CCNC(=S)NNC(=O)c1ccc2c(c1)OCO2 4.79%, CC(NC(=O)C(=O)N1CCOCC1)C(c1cccs1)N1CCN(c2ccccc2)CC1 (stereo unspecified) 11%, CC1CCCN(C(=O)C2CCN(S(=O)(=O)c3ccc4c(c3)CC(C)N4C(=O)C3CC3)CC2)C1 (stereo unspecified) -0.15%, COc1ccc(CNC(=O)C(NS(=O)(=O)c2ccc3c(c2)CCCN3C(C)=O)C(C)C)cc1 (stereo unspecified) 6.24%, COc1cccc(CNC(=O)CCS(=O)(=O)c2ccc3c(c2)NC(=O)CS3)c1 6.72%, O=C1c2ccccc2NC(c2ccccn2)N1c1ccccc1F (stereo unspecified) 6.7%, O=C(NC1CCCCC1)c1cc(S(=O)(=O)N2CCCC2)ccc1Cl 9.3%, CCOC(=O)COc1nc(OC)nc(N2CCOCC2)n1 13%, Nc1ccc2nc(-c3cccc(-c4nc5ccc(N)cc5[nH]4)c3)[nH]c2c1 25.9%, Nc1ccc2nc(C(F)(F)F)[nH]c2c1 7.12%, Nc1ccc(-c2nc3ccccc3[nH]2)cc1 8.27%, Nc1cccc(-c2nc3ccccc3[nH]2)c1 8.22%, O=C(OCC(=O)N1CCN(C(=O)c2ccco2)CC1)c1sc2cc(F)ccc2c1Cl 3.78%, COC(=O)c1ccc(C(=O)OC)c(NC(=O)CN(C)Cc2cccc(Cl)c2Cl)c1 5.99%, Cc1nc2cc3nc(C)sc3cc2s1 10.8%, O=C(CCc1ccc(O)cc1)NN=Cc1ccc2c(c1)OCO2 28.7%, O=C(Cc1ccc(Cl)cc1)N/N=C/c1cccc(O)c1 -4.31%, COc1ccc(CCC(=O)N/N=C/c2ccc3c(c2)OCO3)cc1 4.06%, O=C(Cc1ccc(Cl)cc1)N/N=C/c1ccccc1 3.03%, O=C(CCC(=O)OCc1ccc([N+](=O)[O-])cc1)Nc1ccc(F)cc1 4.88%, O=C(CC(c1ccccc1)c1ccccc1O)NCCN1CCOCC1 (stereo unspecified) -6.2%, Nc1ccccc1-n1c(=O)n(Cc2ccccc2F)c(=O)c2[nH]cnc21 3.12%, C=CCn1c(SCc2cc(=O)n3cc(C)ccc3n2)nnc1-c1cccc(C)c1 8.24%, CSCC[C@H](NC(=O)OC(C)(C)C)C(=O)N1CCC(C(=O)NCC(=O)Nc2ccc(C)cc2)CC1 -4.04%, COCCNC(=O)c1ccc(-c2csc(C)n2)cc1 3.59%, C[C@@H]1CN([C@H](C)CO)C(=O)c2cc(Br)cnc2O[C@@H]1CN(C)C(=O)C1CCOCC1 8.56%, CNc1nnc(-c2ccncc2)s1 6.68%, CNc1nnc(-c2cccc(N(C)C)c2)s1 4.36%, Cc1cc(OCC(=O)NCC2CCC(C(=O)O)CC2)c2c(C)c(Cc3ccccc3)c(=O)oc2c1 (stereo unspecified) 1.13%, CCCc1cc(=O)[nH]c(SCC(=O)NC)n1 2.55%, CCCCNC(=O)c1ccc(CS(=O)(=O)c2ccc(OC)cc2)o1 -10.9%, CCOc1ccc(S(=O)(=O)Nc2ccc(C(=O)NCC(c3ccc(OC)cc3)N3CCOCC3)cc2)cc1 (stereo unspecified) 5.24%, COc1ccc(CN2CCC(=O)N(CCO)CC2)cc1OC 7.88%, O=C(c1ccco1)N1CCN(Cc2cn[nH]c2-c2ccc(F)cc2F)CC1 -5.62%, Cn1c(=O)[nH]c(Nc2ccc(F)cc2)c([N+](=O)[O-])c1=O 8.12%, Cn1c(=O)[nH]c(Nc2ccccc2)c([N+](=O)[O-])c1=O 5.65%, Cc1ccc(C(=O)NCCCNC(=O)c2ccco2)cc1 4.3%, CN(CC(=O)Nc1c(Cl)cccc1Cl)C(=O)C1CCN(C(=O)Nc2ccccc2)CC1 -1.59%, COc1ccccc1CCC(=O)OCC(=O)Nc1ccc(C(N)=O)cc1 -2.01%, Cc1ccc(S(=O)(=O)N2CCCCC2)cc1NC(=O)CSc1nc(N)cc(=O)[nH]1 4.78%, Cc1c(-c2ccccc2)sc(Br)c1C(=O)N1CCOCC1 2.64%, COC(=O)c1c(N)sc(C(=O)N2CCOCC2)c1C 8.37%, Cc1ccc(N(C(C)C(=O)O)S(=O)(=O)c2cccnc2)cc1 (stereo unspecified) 4.39%, Cc1ccc(C2=NOC(=O)/C2=C\C=C\c2ccccc2)cc1 6.67%, CN(C)/C=C1\C(=O)ON=C1c1ccccc1 11.7%, Cc1ccc(C2=NOC(=O)/C2=C\c2ccccc2)cc1 8.59%, O=C1ON=C(c2ccccc2)/C1=C/c1ccc(-c2ccccc2[N+](=O)[O-])o1 7.69%, COc1ccc(/C=C2\C(=O)ON=C2c2ccccc2)cc1 24.6%, O=C1ON=C(c2ccccc2)/C1=C/c1cccnc1 3.82%, O=C1ON=C(c2ccccc2)/C1=C\c1ccco1 19.1%, COc1cc([N+](=O)[O-])ccc1-c1ccc(/C=C2\C(=O)ON=C2c2ccccc2)o1 25%, Cc1ccc(CNS(=O)(=O)NCc2ccc(Cl)cc2)cc1 0.28%, COc1ccc(N2CCN(C(=O)COC(=O)CCS(=O)(=O)c3ccc(C)cc3)CC2)cc1 20.8%, O=S(=O)(c1ccc2ccccc2c1)N1CCNCC1 11.3%, COc1ccc(CNC(=O)CN(C(=O)CCC(=O)Nc2ccccn2)c2cccc(C)c2C)cc1 6.1%, CCc1nnc(NC(=O)CSc2nnc3ncccn23)s1 4.86%, CC(=O)Nc1cccc(NC(=O)CSc2n[nH]c(-c3ccccc3)n2)c1 2.62%, O=[N+]([O-])c1ccccc1S(=O)(=O)N1CCCc2ccccc21 -4.93%, COc1c(-c2ccc(O)cc2)oc2cc(O)cc(O)c2c1=O 8.09%, O=c1cc(O)c2ccc(O)cc2o1 11.2%, O=c1c(O)c(-c2ccc(O)c(O)c2)oc2cc(O)cc(O)c12 24.2%, COc1ccc(-c2coc3cc(O)ccc3c2=O)cc1 -1.73%, O=c1c(-c2ccc(F)cc2)coc2cc(O)ccc12 2.56%, COc1ccc(-c2oc3cc(O)c(OC)c(O)c3c(=O)c2OC)cc1O 26.4%, O=c1c(O)c(-c2ccccc2)oc2cc(O)cc(O)c12 9.81%, O=c1c(O)c(-c2cc(O)c(O)c(O)c2)oc2cc(O)cc(O)c12 -51.5%, CC1(C)CC(=O)C(N=Nc2ccc3ncsc3c2)=C(O)C1 9.23%, Cc1cc(C)c(/C([O-])=C(/C(=S)Nc2ccc(SC(F)F)cc2)[n+]2ccccc2)cc1C -14.3%, Cc1cc(C(=O)N2CCCC(N3CCN(c4cccc(Cl)c4)CC3)C2)n(C)n1 (stereo unspecified) 9.25%, O=C(COc1ccccc1)N[C@@H]1c2ccccc2CC[C@@H]1OCc1ccccc1 3.68%, CCN(C(=S)NC(=O)c1ccco1)c1cccc2ccccc12 15.5%, N/C(Cc1ccc(Cl)cc1Cl)=N\OC(=O)Cc1cccs1 6.38%, O=C(COc1ccc(-c2nnco2)cc1)NC1CCS(=O)(=O)C1 (stereo unspecified) 2.22%, Cn1c(SCC(=O)N2CCc3ccccc3C2)nnc1-c1cccs1 -0.2%, COc1cc(/C=C2\CCc3ccccc3C2=O)cc(OC)c1OC 4.54%, COc1cc(C=C2C(=O)c3ccccc3C2=O)cc(OC)c1 5.79%, COc1cc(/C=C2/CCc3ccccc3C2=O)cc(OC)c1OC 4.12%, COc1ccc(/C=C2\CCc3ccccc3C2=O)cc1O 12.2%, COc1cccc(/C=C2\CCc3ccccc3C2=O)c1 7.06%, COc1cc(C=C2C(=O)c3ccccc3C2=O)ccc1O 15.4%
